Here are results for 38 compounds from PubChem BioAssay (NCATS).

Inconclusive results are not listed. Where a call stands in place of a potency, no number is given. Active and inactive are the calls of the source. Calls come from the whole dose curve; as a rule, active = well fitted inhibition curve with a large enough effect; inconclusive = small, poorly fitted or top-dose-only effect; inactive = no such curve, though single readings can be large or run the other way.
Potency is the fitted concentration of half-maximal effect.

In the first assay the target is Retinaldehyde dehydrogenase 3 (Homo sapiens) (UniProt P47895). Kind of assay: qHTS for Inhibitors of the Aldehyde Dehydrogenase Family (ALDH1A3) Confirmatory screens (AID 2061311). Note: nearly all actives have a fitted effect of over 60% in size. As to conditions: ALDH inhibition qHTS; series mostly up to 46 µM. (In general: In qHTS, concentration-response curves come from the screen itself.)
As to `Cc1ccnc(NC(=S)N2CCN(c3ccc(O)cc3)CC2)c1`, the Potency is 12.7 µM (active).
Still for that read-out and setting: then `CCc1noc(-c2cccn3c(CNC(=O)COc4ccc(F)cc4)nnc23)n1`, with 7.08 µM (active); and `N#Cc1ccc(N2CCN(S(=O)(=O)c3ccc4c(c3)CC(=O)N4)CC2)cc1`, with 15.8 µM (active); and `CC(=O)Nc1sc2c(c1-c1cc3ccccc3o1)CCNC2`, with 11.3 µM (active).
Consider `Cc1ccnc(NCc2ccc(O)c3ncccc23)c1`, for which the Potency is 7.12 µM (active).

The target of another assay is Retinal dehydrogenase 2 (Homo sapiens) (UniProt O94788). Briefly: qHTS for Inhibitors of the Aldehyde Dehydrogenase Family (ALDH1A2) Confirmation screens (AID 2061314). Note: nearly all actives have a fitted effect of over 65% in size. Conditions: ALDH1A2 enzyme inhibition qHTS confirmation; series mostly up to 45.9 µM.
On to `COc1ccc(OC)c(S(=O)(=O)Nc2ccc3[nH]c(=O)[nH]c3c2)c1`, for which the Potency result was “inactive”.
Regarding `CC(C)Oc1ccc(CNC(=O)C2CCCCN2S(=O)(=O)c2ccc(F)cc2)cc1` (stereo not drawn), the Potency entry is “inactive”.
On the same count and under the same terms, in the case of `Cc1ccc(S(=O)(=O)NC[C@H]2O[C@@H](CC(=O)NCCN3CCOCC3)[C@H](O)[C@@H]2O)cc1` it was “inactive”; in that of `CC(C)NS(=O)(=O)c1ccc(OCC(=O)N2CCN(c3cccc(Cl)c3)CC2)cc1`, “inactive”.
In the case of `CCC(=O)N(C1CCOCC1)C1CCN(S(=O)(=O)c2ccc(C(F)(F)F)cc2)CC1`, the Potency result was “inactive”.
With `COc1ccc(C(CNC(=O)c2cccc([N+](=O)[O-])c2)N2CCOCC2)cc1` (stereo not drawn), the Potency entry is “inactive”.
For the compound `CCOc1ccc(C(=O)Nc2ccc(S(=O)(=O)N3CCCCC3c3cccnc3)cc2)cc1` (stereo not drawn), the Potency entry was “inactive”.
Turning to `O=C(c1n[nH]c2ccccc12)N1CCCC(Cc2noc(-c3cnccn3)n2)C1` (stereo not drawn), the Potency result was “inactive”.
Same read-out and setting: then `O=C(NCC(=O)N1CCOCC1)c1cccc(-c2ccc(C(F)(F)F)cc2)c1`, with “inactive”; and `COc1ccc(OC)c(N(CC(=O)NCc2ccccc2)S(=O)(=O)c2ccccc2)c1`, with “inactive”; and `COc1cccc(-c2nn(-c3ccccc3)c(OC(C)=O)c2-c2ccc(NC(=O)C3CCCC3)cc2)c1`, with “inactive”.
`CN(C)C(=O)CN1C(=O)CO[C@H](c2ccc(NS(=O)(=O)c3cccc(F)c3)cc2)[C@H]1CO`: the Potency entry is “inactive”.
As to `CC(C)Cn1c(=O)c(C(=O)NCc2cccs2)nc2cccnc21`, the Potency result is “inactive”.
`O=C(NCCOc1ccccc1)[C@@H]1C[C@@H](c2ccc(F)cc2)N([S+](=O)([O-])c2ccccc2)C1`: the Potency result was “inactive”.
As for `O=C1COCCN1C1CCN(S(=O)(=O)c2cccc(C(F)(F)F)c2)CC1`, the Potency entry was “inactive”.
On the same count and under the same terms, then `CCN(CC)S(=O)(=O)c1ccc2c(c1)N(CC(=O)N1CCN(c3cccc(C(F)(F)F)c3)CC1)C(=O)CO2`, with “inactive”.
On to `CCc1ccc(N(CC)C(=O)c2cn(C)c(=O)c3cc(OC)c(OC)cc23)cc1`, for which the Potency result was “inactive”.
As for `COC(=O)CSc1ccc2nnc(CCNS(=O)(=O)c3ccccc3)n2n1`, the Potency result is “inactive”.
Regarding `CNC(=O)c1cc(C)nc2onc(C3CCCN3C(=O)c3ccccc3)c12` (stereo not drawn), the Potency result is “inactive”.
On to `COCCNC(=O)CNC(=O)c1ccc(-c2cccc(C(F)(F)F)c2)cc1`, for which the Potency result was “inactive”.
As for `CN1C(=O)c2cccn2CC1CNC(=O)c1cccc2nccnc12` (stereo not drawn), the Potency entry is “inactive”.
Take `COc1cccc(-n2c(SCc3ccccc3C)nc3c([nH]c4ccccc43)c2=O)c1`: the Potency result is “inactive”.
The same measure, in the same setting: in the case of `COCCn1cnnc1CN(C)C(=O)c1ccc2nc(C)cn2c1` it was “inactive”.
Still for that read-out and setting: in the case of `COCC1CN(Cc2ccc(C(F)(F)F)cc2)CC12CCNCC2` (stereo not drawn) it was “inactive”; in that of `Cc1ccc(CN(C(=O)COc2ccc([N+](=O)[O-])cc2)c2ccccn2)cc1`, “inactive”; in that of `COc1ccc(S(=O)(=O)c2c(C(=O)c3ccc(C)c(C)c3)cnc3ccc(C)cc23)cc1`, “inactive”.
As for `COC(=O)c1cc(C)nc2c1c(=O)nc(SCc1ccccc1C)n2C1CC1`, the Potency entry is “inactive”.
Still for that read-out and setting: in the case of `Cc1oc2ncnc(N3CCOCC3)c2c1C(=O)NCc1ccc(Cl)cc1` it was “inactive”.
Consider `CC(C)OCCCn1c(SCc2ccccc2Cl)nc2c(sc3ccccc32)c1=O`, for which the Potency entry was “inactive”.
Still for that read-out and setting: in the case of `CCOc1ccccc1NC(=O)c1cnc(N2CCOCC2)c2ccccc12` it was “inactive”.
As for `Cc1ccc(-c2nnc3ccccc3c2C(=O)Nc2cccc(C(F)(F)F)c2)cc1`, the Potency entry was “inactive”.
On the same count and under the same terms, in the case of `CCOCc1cc(CN2CCN(c3cccc(C(F)(F)F)c3)CC2)c(O)c2ncccc12` it was “inactive”; in that of `COc1ccccc1-c1[nH]nc2ncc(C(=O)NCCc3ccccn3)nc12`, 39.8 µM (active).

The next assay deals with Aldehyde dehydrogenase 1A1 (Homo sapiens) (UniProt P00352). Briefly: qHTS for Inhibitors of the Aldehyde Dehydrogenase Family (ALDH1A1) Confirmatory screens (AID 2061316). Note: nearly all actives have a fitted effect of over 65% in size. As to conditions: ALDH inhibition qHTS; series mostly up to 47.3 µM.
In the case of `Cc1ccnc(NC(=S)N2CCN(c3ccc(O)cc3)CC2)c1`, the Potency is 7.98 µM (active).
As for `CCc1noc(-c2cccn3c(CNC(=O)COc4ccc(F)cc4)nnc23)n1`, the Potency entry is “inactive”.
In the case of `N#Cc1ccc(N2CCN(S(=O)(=O)c3ccc4c(c3)CC(=O)N4)CC2)cc1`, the Potency entry is “inactive”.
Same read-out and setting: in the case of `CC(=O)Nc1sc2c(c1-c1cc3ccccc3o1)CCNC2` it was 8.96 µM (active); in that of `Cc1ccnc(NCc2ccc(O)c3ncccc23)c1`, 8.96 µM (active).
